Sfp PPTase inh: Sfp phosphopantetheinyl transferase inhibition; Biochemical Sfp PPTase activity, qHTS; Potency, µM, for inactives: largest response in the series, negative = inhibition, most hits filed as inhibitors; hit rate 3.5% among 310,000; Q9F4F7;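 further: the enzyme is Sfp with the accession as filed and its product quenches rhodamine fluorescence; potency means the concentration at half of the fitted maximal effect; 0% = enzyme reaction without inhibitor and -100% = no enzyme wells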
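Compounds were incubated with enzyme (final 15 nM) for 15 min at room temperature before substrate addition started the reaction. Fluorescence at 525 nm excitation, 598 nm emission was recorded immediately and after 30 minutes.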
G9a inh: G9a (human) methyltransferase inhibition. Q96KQ7. G9a H3K9 monomethylation, AlphaScreen, 2 h. Potency, µM (highest dose often 102 µM), inactives show at the top dose activity, negative = inhibition, hits mostly inhibitors. hit rate 8.8% among 350,000; further: potency means the concentration at half of the fitted maximal effect; nearly all actives have a fitted effect of over 75% in size
Target sequence (Q96KQ7 913-1193 limits assumed): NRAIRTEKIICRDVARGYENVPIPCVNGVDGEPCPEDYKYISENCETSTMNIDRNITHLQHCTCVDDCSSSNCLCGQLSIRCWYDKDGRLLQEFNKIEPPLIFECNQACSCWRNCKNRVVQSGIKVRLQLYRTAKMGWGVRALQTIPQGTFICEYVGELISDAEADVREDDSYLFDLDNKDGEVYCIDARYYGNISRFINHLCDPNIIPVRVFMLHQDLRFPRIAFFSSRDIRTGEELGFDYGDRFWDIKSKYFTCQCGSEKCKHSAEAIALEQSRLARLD
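Signal arises when biotinylated H3K9 peptide, once monomethylated, bridges streptavidin donor and antibody-captured acceptor beads. Enzyme at 20 nM was preincubated 15 min with test compounds; peptide 500 nM and SAM 20 uM then reacted for 2 h.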
Tau fibril FP: inhibitors of human tau fibril formation; P10636; K18 P301L tau heparin fibrillization, Alexa594 FP, 6 h; Potency, µM (highest dose often 57.7 µM), inactives show top-dose activity, negative = inhibition, hits mostly inhibitors; hit rate 0.39% among 280,000; further: potency means the concentration at half of the fitted maximal effect; nearly all actives have a fitted effect of over 55% in size
Target sequence (P10636 561-689 P618L limits assumed): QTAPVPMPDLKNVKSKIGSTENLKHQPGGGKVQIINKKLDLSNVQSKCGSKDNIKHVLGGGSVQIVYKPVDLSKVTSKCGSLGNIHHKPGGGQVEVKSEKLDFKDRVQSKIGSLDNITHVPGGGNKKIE
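Steps: dispense K18 P301L tau (15 uM plus 0.24 uM Alexa 594 tracer, final) in pH 7 sodium acetate; add compound; add heparin (20 uM final); incubate 6 hr, 37 C; add ThT (30 uM final); after 1 hr ambient, read FP.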
Coupling enz: inhibits coupling enzyme system, counter-screen for aldolase hits. coupling enzyme system counterscreen, AmpLite Red fluorescence. activity change, negative = inhibition, % at 58.2 µM, hits read low. hit rate 0.67% among 290,000. AID 2472; in the data active means activity change below about -30%
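Compounds tested against the coupling enzymes alone at 57.5 uM final; readout was AmpLite Red fluorescence (525/598 nm) after 20 min at RT.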
Tau fluor cs: counter-screen for tau fibril formation inhibitors; hit rate 0.93% among 280,000; Potency, µM (titrated, usually from 57.7 µM), without a hit: at the top dose activity change, negative = decrease; tau K18 P301L Alexa594 fluorescence, heparin fibrillization; further: potency means the concentration at half of the fitted maximal effect; nearly all actives have a fitted effect of over 55% in size
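Human K18 P301L tau (15 uM unlabeled plus 0.24 uM Alexa 594-labeled, final) in 100 mM sodium acetate pH 7 was mixed with compound and 20 uM heparin and incubated 6 hr at 37 C.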
Tau ThT inhib: tau fibrillization inhibition (ThT binding); Potency, µM (top dose mostly 57.4 µM), without a hit: top-dose activity, negative = inhibition, hits mostly inhibitors; AID 1460; hit rate 2.1% among 270,000; recombinant tau K18 P301L (four-repeat tau fragment), heparin-induced fibrillization, ThT fluorescence; further: potency means the concentration at half of the fitted maximal effect; nearly all actives have a fitted effect of over 55% in size
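Heparin-induced (20 uM) aggregation of recombinant human K18 P301L tau, 15 uM unlabeled with 0.24 uM labeled, pH 7 acetate buffer, 6 hr at 37 C with compound. Fibrils quantified by 30 uM ThT fluorescence after 1 hr ambient incubation.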
* marks the source's active call; other numbers are inactive results; ? = inconclusive; . = no result shown; ! = not active in a repeat; [ ] = another dose, or the depositor's remark. An excerpt weighted towards active compounds, which were near 11% of everything screened. Unless noted, the call rests on the fitted dose curve; in most records, active means well fitted curve in the direction sought with a large enough effect; inconclusive means small, poorly fitted or top-dose-only effect, or another doubt; inactive means no such curve, though single readings can be large; an effect the other way counts as inactive or inconclusive. Unless noted, on the % scale 0 is the no-effect control and ±100 the full control effect.

SMILES | Sfp PPTase inh | G9a inh | Tau fibril FP | Coupling enz | Tau fluor cs | Tau ThT inhib
CC(Sc1nnc(NC2CC2)s1)C(=O)Nc1ccc(N2CCOCC2)cc1 (stereo not drawn) | . | 45µM* | . | . | . | .
CC1CCC(NC(=O)c2ccc3c(c2)N(Cc2cccc(F)c2)C(=O)c2ccccc2S3)CC1 (stereo not drawn) | . | -6%[59 µM] | -2% | . | -4% | -7%
Cc1cc(NS(=O)(=O)c2ccc(NC(=S)NC(=O)c3ccc(Br)cc3)cc2)no1 | ? | ? | 1% | 10 | -14% | ?
Cc1ccc2c(c1)N(C(=O)N1CCC(C(=O)Nc3cccc(F)c3)CC1)CCO2 | . | -31%[59 µM] | 6% | . | ? | 2%
CC(C)[C@@H](OCc1ccccc1)[C@H](C)/C=N\O[C@@H](C)c1cn([C@@H]2COC[C@@H]2O)nn1 | 1% | . | -4%[11.6 µM] | -1 | -3%[11.6 µM] | -3%[11.5 µM]
COc1cc(OC)cc(C(=O)Nc2ccc(-c3nc4ccccc4o3)cc2)c1 | 8.9µM* | -9% | ? | 0 | ? | ?
Cc1ccc(C)c(Oc2cc(NC(=O)CCCn3nc(C)c([N+](=O)[O-])c3C)cc([N+](=O)[O-])c2)c1 | 13% | -40% | 1% | 1 | -2% | -4%
O=C(C[n+]1ccc2ccccc2c1)c1cccc2ccccc12 | -13% | 28µM* | 0% | 0 | -9% | -7%
COc1cccc(N2CCN(Cc3cc(=O)oc4cc(C)ccc34)CC2)c1 | . | -21%[59 µM] | 12% | . | -27% | ?
Cc1ccc(/C=C(/NC(=O)c2ccccc2)C(=O)NCCc2c[nH]c3ccccc23)o1 | -8% | 45µM* | 3% | -7 | -9% | -13%
COc1ccc(OCCCC(=O)Nc2cc(Cl)ccc2-n2cncn2)cc1 | . | 45µM* | . | . | . | .
O=C(/C=C/c1ccco1)Nc1ccccc1C(=O)O | 18µM* | 14µM* | -16% | -12 | -3% | ?
CC1=NN(c2ccccc2)C(=O)/C1=C\C=C\c1ccccc1 | -4% | 2.2µM* | ? | 2 | ? | 28µM*
COc1ccc(NC(=O)C(NC(=O)/C=C\c2ccc3c(c2)OCO3)c2ccccc2)cc1 (stereo not drawn) | . | -29%[59 µM] | ? | . | ? | 2%
O=C(NNc1nc(=O)c2cccnc2s1)c1ccccc1O | 20% | 50µM* | 4% | 0 | -13% | ?
COc1ccccc1N1CCN(C(=O)c2oc3ccccc3c2NC(=O)C(C)Oc2ccccc2)CC1 (stereo not drawn) | . | -36%[59 µM] | -14% | . | -26% | -10%
COc1ccccc1OCCNc1cc(N2CCCCC2)ccc1[N+](=O)[O-] | -5% | ? | 12% | 2 | -22% | ?
COc1ccc(-c2nc(SCC(=O)NC3CCCC3)c(-c3ccc(F)cc3)[nH]2)cc1 | . | -39%[59 µM] | 8% | . | 14µM*[quencher] | ?
COC(=O)c1cc2c(-c3ccccc3)c(C)c3ccccn3c-2c1C(=O)OC | -13% | 14µM* | 15% | -7 | ? | 16µM*
CN1CCCC(OC(=O)c2ccc(C(C)(C)C)cc2)C1 (stereo not drawn) | 3% | . | . | 3 | . | .
COc1ccc(CN(C(=O)/C=C/c2ccco2)C2CCS(=O)(=O)C2)cc1 (stereo not drawn) | 14µM* | 50µM* | ? | 3 | -20% | ?
COc1ccc(/C=C(/C#N)C(=O)Nc2cccc([N+](=O)[O-])c2)cc1C(=O)O | 14% | 45µM* | 5% | -1 | -22% | ?
O=C(NCCCN1CCN(c2ccc(F)cc2)CC1)c1ccc2nc(Cc3ccccc3)oc2c1 | . | -38%[59 µM] | -3% | . | -24% | -17%
O=C(Nc1cccc(O)c1)c1ccc(Br)cc1 | 8% | -21%[12.7 µM] | 1% | 0 | -17% | -8%
Cc1ccc(C)c(CSc2cn(CCNC(=O)c3cccs3)c3ccccc23)c1 | . | 7%[59 µM] | -12% | . | 8.9µM*[quencher] | ?
SMILES | Sfp PPTase inh | G9a inh | Tau fibril FP | Coupling enz | Tau fluor cs | Tau ThT inhib
Cc1cc(Cl)ccc1NNC(=O)CCc1ccccc1 | 6% | 28µM* | 0% | 6 | -11% | 3%
Cc1ccc(C(=O)N/C(=C/c2ccc(N(C)C)cc2)C(=O)NCC2CCCO2)cc1 (stereo not drawn) | 7% | 28µM* | . | 1 | . | .
Cc1ccc(N(C)C(=O)Cn2ncc3c([nH]c4ccccc43)c2=O)cc1C | . | ? | 7% | . | 5% | -4%
C=CCn1c(C)cc(C(=O)CSc2nc3ccccc3[nH]2)c1C | 0% | ? | -2% | 0 | -15% | -13%
COc1ccc(-c2[nH]c(-c3cccc(OC)c3)nc2SCC(=O)NC2CCCC2)cc1 | 4% | 79µM*! | ? | -4 | 13µM*![quencher] | ?
CN(C)c1ncc2nc(-c3cc(F)cc(F)c3)c(=O)n(Cc3cccs3)c2n1 | -17% | 1%[12.7 µM] | . | -1 | . | .
Cc1ccc(Nc2c([N+](=O)[O-])ccc3c2=NC2(CCCCC2)N=3)cc1 | 6% | 4.5µM* | -11% | -19 | ? | 16µM*
O=C(NCCc1ccccc1Cl)c1sc2ncccc2c1-n1cccc1 | . | -33%[59 µM] | -2% | . | -16% | -12%
CC(=O)c1ccc(-n2nncc2C(C)(C)C)cc1 | 19% | -28%[59 µM] | 4% | -1 | 6% | 4%
COc1ccc(C(=O)/C=C/c2cn(CC(O)CN3CCOCC3)c3ccccc23)cc1 (stereo not drawn) | -22% | 45µM* | ? | -3 | ? | 10µM*
COc1cccc(CN2CCC(N(CCc3ccccc3)Cc3ccccc3)CC2)c1OC | 40µM* | 8.9µM* | 3% | 1 | -10% | ?
C[C@H](N)c1nnc(SCc2c(Cl)cccc2Cl)o1 | ? | ? | 0% | 0 | -5% | 3%
O=C(Cn1c(SCc2cccc(F)c2)nc2cccnc21)Nc1ccc(F)c(Cl)c1 | . | -8%[59 µM] | ? | . | ? | -16%
O=C(Cn1c(SCc2ccc(F)cc2)nc2cccnc21)Nc1ccccc1F | . | -12%[59 µM] | -7% | . | -25% | -1%
O=C(COc1ccc(Cl)cc1Br)NC(=O)NC1CCCC1 | . | 8%[0.501 µM] | . | . | . | .
O=[N+]([O-])c1cc(F)c(N2CCOCC2)cc1N1CCCCC1 | 9% | 50µM* | 0% | 9 | -13% | ?
COCC(C)NC(=O)NC(=O)c1ccc(Cl)cc1 (stereo not drawn) | 10% | 18%[59 µM] | -3% | 1 | 6% | 0%
CC(C)Cn1nnnc1S(=O)(=O)CCc1ccccc1 | 21% | . | 2% | -1 | 3% | 9%
Cc1ccc2scc(N3CCCCC3)c(=O)c2c1 | . | -4%[59 µM] | -3% | . | -10% | ?

Compound activity (PubChem)
